The record followed here is PubChem BioAssay (NCI).

About 79,000 compounds went through this panel and 15% of them were active in at least one assay; those are over-represented in the sample as a whole. Unmarked numbers belong to inactive results. Cut-off read from the data, not from the text of the source: active = growth inhibition above about 70%; inactive = the rest.

The test in a line: NCI Yeast Anticancer Drug Screen. Data for the bub3 strain (AID 167). The following applies: S. cerevisiae bub3 mutant strain, at 50.0 µM, hits give high values. The method, boiled down:
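Growth of a checkpoint-deficient yeast mutant is measured after compound exposure. Values represent inhibition relative to vehicle.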
For `COC(=O)c1cc(C(=O)c2ccccc2)cc2c1c(=O)[nH]c1ccccc12`, the growth inhibition is -23.9%.

For `Nc1ccc(C(=O)NN2C(=O)C(Cl)C2c2ccccc2Cl)cc1` (configuration not stated), the growth inhibition was 38.3%.

Consider `S=c1nc[nH]c2c1ncn2C1CCCC1`, for which the growth inhibition is -0.3%.

As to `Cc1cc(C)c(NC(=O)Nc2cccc(Cl)c2)c(C)c1`, the growth inhibition is 3.35%.

With `O=C(OCC1OC(OC(=O)c2ccccc2)C(O)C1OC(=O)c1ccccc1)c1ccccc1` (configuration not stated), the growth inhibition is 35.7%.

For the compound `[O-]c1csc2n(-c3ccccc3)c3ccccc3[n+]12`, the growth inhibition was -4.65%.

On to `COc1nc(SC)nc2[nH]ccc12`, for which the growth inhibition is -6.35%.

In the case of `O=C1CN(Cc2ccccc2)CCO1`, the growth inhibition was 10.5%.

Take `CC(C)/C(Cl)=N\OC(NC(=O)P(=O)(c1ccccc1)c1ccccc1)(C(F)(F)F)C(F)(F)F`: the growth inhibition is 52.4%.

For `O=c1[nH][nH]c(=O)c2[nH]cnc12`, the growth inhibition was -6.3%.

Turning to `CN1CCCc2cccc(NC(=O)C3CCCNC3=O)c21` (configuration not stated), the growth inhibition is 6.55%.

With `CC(=O)Nc1c([N+](=O)[O-])cc(C2CCCCC2)cc1[N+](=O)[O-]`, the growth inhibition is 23.2%.

As for `COC1(c2ccccc2)OC(=O)C(C)(C)c2ccccc21` (configuration not stated), the growth inhibition is 13.9%.

For the compound `COC(=O)C1C2CC3C(OC(=O)C31)C2OC(=O)[C@](OC)(c1ccccc1)C(F)(F)F` (some centres not stated), the growth inhibition was 15.5%.

With `O=C(O)CCSc1ccccc1`, the growth inhibition was -3.45%.

Turning to `CCN(CC)CCOC(NC(C)=O)(c1ccccc1)c1ccccc1`, the growth inhibition was 14.8%.

For `CCCCCCCCCCCCCC(=O)Cl`, the growth inhibition is -65.5%.
